M1 agonist = agonists of M1 muscarinic receptor | 3% of 64,000 active | CHO-M1 cells, Fluo-4 calcium fluorescence, agonist mode; active compounds read high | AID 626 | B-score at 10 µM;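 active means fluorescence rise, raw or as B-score row- and column-corrected plate score, outside the 99.7% band of its plate's samples, either direction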
Cav3 T inh = human Cav3.2 channel inhibition, primary screen; Cav3.2-expressing cells, Fluo-4 calcium fluorescence FDSS; active compounds read low; 4% of 100,000 active; O95180; B-score at 10 µM;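 active means single-dose well whose peak fluorescence ratio is a statistical outlier from its plate by either plate-standardised score or position-corrected B-score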
M1 antag = antagonists of rat M1 muscarinic receptor; P08482; CHO-M1 cells, Fluo-4 calcium, ACh EC80 antagonist mode; active compounds read low; 3.4% of 64,000 active; B-score at 10 µM; AID 628;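 active means calcium fluorescence response, raw or row-and-column corrected B-score, differing from the plate sample mean either way at a set confidence level, mostly lower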
Target sequence (P08482 whole entry, looked up): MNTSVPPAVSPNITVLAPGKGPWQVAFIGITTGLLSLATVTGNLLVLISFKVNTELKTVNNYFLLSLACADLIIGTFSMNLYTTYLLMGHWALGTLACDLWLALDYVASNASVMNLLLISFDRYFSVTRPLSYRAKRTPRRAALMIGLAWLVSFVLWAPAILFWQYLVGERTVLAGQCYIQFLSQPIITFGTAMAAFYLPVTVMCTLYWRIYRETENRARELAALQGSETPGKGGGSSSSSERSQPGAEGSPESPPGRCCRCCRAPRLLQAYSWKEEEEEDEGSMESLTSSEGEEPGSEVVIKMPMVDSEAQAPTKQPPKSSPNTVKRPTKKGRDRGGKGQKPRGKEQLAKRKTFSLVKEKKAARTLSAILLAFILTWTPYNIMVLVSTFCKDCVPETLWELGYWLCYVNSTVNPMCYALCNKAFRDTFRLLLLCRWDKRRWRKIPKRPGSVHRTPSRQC
PLAP activator = activates human placental alkaline phosphatase. 1.2% of 96,000 active. purified PLAP enzyme, luminescent substrate read-out; active compounds read high. activation fold at 20 µM; in the data active means activation fold above about 2
M1 ag confirm = confirmation of rat M1 muscarinic receptor agonists; CHO-M1 cells, Fluo-4 calcium fluorescence, agonist mode; actives lie on both sides; 19% of 1,700 active; AID 1488; fluorescence change (max-min) at 10 µM; shares compounds with M1 agonist;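 active means fluorescence change differs from the solvent-only DMSO control mean at a set confidence level in both duplicate runs; inconclusive means differs from solvent-only control mean in just one of two runs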;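 further: an EC20 dose of acetylcholine follows compound addition during the same imaging run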
M4 agonist ctr = activates rat M4 receptor in counter-screen for M1 agonists. shares compounds with M1 agonist. CHO M4/Gqi5 cells, Fluo-4 calcium fluorescence, agonist mode; actives lie on both sides. fluorescence change (max-min) at 10 µM. 9% of 1,700 active;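 active means fluorescence change differing from the plate's solvent-only control wells at 99.7% confidence in both duplicates, whether higher or lower; inconclusive means differs from solvent controls in only one of two duplicates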
Hits are given with their value; 0 = inactive; ? = inconclusive; - = no result given. A selection: hits, their analogues and other compounds. The true share with any hit is near 7.6%.

SMILES | M1 agonist | Cav3 T inh | M1 antag | PLAP activator | M1 ag confirm | M4 agonist ctr
CCOC(=O)C1CCCN(c2nc3ccccc3nc2C(C#N)C(=O)OCCOC)C1 (stereo not drawn) | 6.78 | - | 0 | 0 | 0 | 0
O=C1c2ccsc2SCCN1Cc1c(Cl)cccc1Cl | - | -5.6 | - | 0 | - | -
O=S(=O)(c1ccc(-c2nnc(SCc3nnc(-c4ccccc4)o3)o2)cc1)N1CCCC1 | 0 | 0 | 0 | 0 | - | -
CC(C)c1nnc(NC(=O)c2cccnc2)s1 | - | 0 | - | 0 | - | -
Cc1cccc(NC(=O)CSc2nc3ccccc3c3nc(CCc4c(C)n[nH]c4C)nn23)c1 | - | 0 | - | 0 | - | -
Cc1[nH]nc2ncc(C(=O)c3ccccc3O)cc12 | 0 | - | 0 | 2.1 | - | -
O=C(CCC(=O)OCC(=O)c1cccc([N+](=O)[O-])c1)Nc1ccccc1Cl | - | 0 | - | 0 | - | -
O=c1oc2c3c4c(cc2c2c1CCC2)OCCN4CCC3 | 24 | 0 | 0 | 0 | 111 | 0
CN(CCCC(=O)Nc1ccncc1)S(=O)(=O)c1ccc(Cl)cc1 | 4.1 | - | 0 | 0 | 0 | 0
CCCN(CCC)c1nc(C)cc(C(C#N)c2nc3ccccc3o2)n1 (stereo not drawn) | 6.4 | - | 0 | 0 | 0 | 0
CCC(c1nnnn1CCC(C)C)N1CCC(C(N)=O)CC1 (stereo not drawn) | 0 | 0 | 0 | 0 | - | -
CCCCOC(=O)C(C#N)c1nc2ccccc2nc1N1CCN(Cc2ccc3c(c2)OCO3)CC1 (stereo not drawn) | 13.8 | 0 | 0 | 0 | 0 | 0
CN(C)c1ccc(/C=C/c2ccncc2)cc1 | 10 | 0 | 0 | 0 | 111 | 150
CCOC(=O)C1=C(N)Oc2cc(C)n(CCc3ccc(OC)c(OC)c3)c(=O)c2C1c1cccnc1 (stereo not drawn) | 8.47 | 0 | 0 | 0 | ? | 0
CCc1ccc2nc(NC3=NCN(CCN4CCOCC4)CN3)nc(C)c2c1 | 0 | - | -3.3 | 0 | - | -
O=c1c2ccccc2c(C=Nc2ccc(Cl)cn2)c(O)n1-c1cc(Cl)ccc1N1CCOCC1 | 15 | 0 | 0 | 0 | 0 | 0
COc1ccc(C2C=C(c3cccs3)Nc3nc(CCCO)nn32)cc1 (stereo not drawn) | 288 | -12 | -18 | 0 | 2868 | 2408
CCC(C)NC(=O)CCNS(=O)(=O)c1ccc(Br)cc1 (stereo not drawn) | 0 | 0 | 0 | 0 | - | -
O=C(NC1=NCCS1)C1CC2CCC1C2 (stereo not drawn) | 0 | 0 | 0 | 0 | - | -
COc1ccc(N(CC(=O)Nc2ccccc2C(=O)NCCc2ccccc2)S(C)(=O)=O)cc1OC | - | 0 | - | 0 | - | -
COc1ccc(NC(=O)CC2C(=O)N(c3cccc(OC)c3)C(=O)N2Cc2ccco2)cc1 (stereo not drawn) | - | 0 | - | - | - | -
O=C(CSc1nc(-c2ccco2)cc(C(F)(F)F)n1)Nc1ccc(C(=O)N2CCCCC2)cc1 | 6.69 | 0 | 0 | 0 | ? | ?
O=C1c2ccccc2C(=O)N1SC1CCCCC1 | 6.41 | 0 | 0 | 0 | ? | 0
Clc1ccc(COn2nnc3ccccc32)c(Cl)c1 | 0 | 0 | 0 | 0 | - | -
CCCC(=O)Nc1nc(-c2ccc3c(c2)OCCO3)cs1 | 3.21 | 0 | 0 | 0 | 0 | 0
SMILES | M1 agonist | Cav3 T inh | M1 antag | PLAP activator | M1 ag confirm | M4 agonist ctr
O=C(CC(c1ccc(F)cc1)c1ccco1)N1CCOCC1 (stereo not drawn) | 0 | - | 0 | 0 | - | -
COc1ccc(N2CCN(CC(=O)Nc3cc(C)on3)CC2)cc1 | 0 | 0 | 0 | 0 | - | -
Clc1ccc(COc2ccccn2)cc1Cl | - | 0 | - | 0 | - | -
O=C(COc1cccc(NC(=O)c2ccco2)c1)c1ccc(F)cc1 | 5.7 | 0 | 0 | 0 | ? | ?
CCOCCCn1cnc2c(c1=O)c1nc3ccccc3nc1n2-c1ccccc1 | 3.9 | 0 | 0 | 0 | ? | 0
CCc1noc2c1/C(=N\O)CC(c1ccccc1)C2 (stereo not drawn) | 0 | 0 | 0 | 0 | - | -
Cc1cccc(C)c1NC(=O)CSc1nnc(-c2ccoc2C)n1CCc1ccccc1 | 0 | 0 | 0 | 0 | - | -
COc1ccc(-c2nc(-c3ccc(NC(=O)c4ccncc4)cc3)no2)cc1OC | 3.8 | 0 | 0 | 0 | 0 | 0
O=C(CSCC(=O)Nc1nc(-c2ccc3c(c2)OCO3)cs1)Nc1nccs1 | - | 0 | - | - | - | -
c1ccc(-c2nc(-n3ccnc3)nc(-n3ccnc3)n2)cc1 | 7.86 | 0 | 0 | 0 | 0 | 0
O=C(CCc1nc2ccccc2c(=O)[nH]1)N1CCN(C/C=C/c2ccccc2)CC1 | 9.4 | 0 | 0 | 0 | 0 | 0
COc1cc(OC)c(C(=O)Nc2cccc(C(C)=O)c2)cc1OC | - | 0 | - | 0 | - | -
OCCCc1nc2n(n1)C(c1ccccc1)C=C(c1ccccc1)N2 (stereo not drawn) | 12 | 0 | 0 | 0 | 74 | 0
O=C(O)c1ccc(S(=O)(=O)NC2CCCc3ccccc32)cc1 (stereo not drawn) | 2.9 | 0 | 0 | 0 | ? | ?
Cc1ncc(S(=O)(=O)c2ccc(Cl)cc2)c(-c2ccccc2)n1 | - | 0 | - | 0 | - | -
CCN(CC)CCNC(=O)c1ccc(CS(=O)(=O)c2ccc(Br)cc2)o1 | 0 | 0 | 0 | - | - | -
CCOC(=O)C1CCCN(c2nc3ccccc3nc2C(C#N)C(=O)OCC)C1 (stereo not drawn) | 0 | 0 | 0 | 0 | - | -
Oc1ccccc1Nc1nc(NCC2CCCO2)c2ccccc2n1 (stereo not drawn) | 0 | - | 0 | 0 | - | -
COC(=O)C1=C(C(=O)OC)SC(=C2C(=S)C(C)(C)N(C(=O)CC(C)C)c3ccccc32)S1 | - | 0 | - | 0 | - | -
CCOC(=O)C1CCCN(CCC(=O)Nc2ccc3c(c2)CCC3)C1 (stereo not drawn) | 16 | 0 | -3.6 | 0 | 150 | 0
O=C(C1CCCN(S(=O)(=O)c2cccc3nsnc23)C1)N1CC=C(c2ccccc2)CC1 (stereo not drawn) | 0 | 0 | 0 | 0 | - | -
Cc1nn(C)c(C)c1NC(=O)CCSc1nc(-c2ccco2)cc(C(F)(F)F)n1 | 34 | 0 | -3.74 | 0 | 0 | 0
CC(=O)N(c1ccccc1)c1c(F)c(F)c(F)c(F)c1F | 3.9 | 0 | 0 | 0 | 0 | 0
CCc1cc2c(=O)c(-c3cnn(-c4ccccc4)c3)c(C)oc2c(CN2CCCCC2)c1O | - | 0 | - | 0 | - | -
O=C(NCC1CCCO1)C(c1ccc(F)cc1)N(Cc1ccc(F)cc1)C(=O)Cn1nnc(-c2cccs2)n1 (stereo not drawn) | - | 0 | - | - | - | -
SMILES | M1 agonist | Cav3 T inh | M1 antag | PLAP activator | M1 ag confirm | M4 agonist ctr
O=C(CCCc1nc(-c2ccc(Cl)cc2)no1)N1CCOCC1 | -2.5 | 0 | 0 | - | ? | -90
COc1ccc(C2C=C(c3ccccc3)Nc3nc(CCCO)nn32)cc1 (stereo not drawn) | 9.3 | 0 | 0 | 0 | 72 | 0
CN1CCCC(OC(=O)COc2ccccc2)C1 (stereo not drawn) | 0 | 0 | 0 | 0 | - | -
CC(C)CNC(=S)NNC(=O)c1csc2ccccc12 | - | 0 | - | 0 | - | -
CCC(Sc1nnc(-c2ccc(C)c(Cl)c2)n1CC)C(=O)Nc1nccs1 (stereo not drawn) | 5.2 | -5.7 | 0 | 0 | 0 | 0
Cc1nnc(N2C(=O)C(O)=C(C(=O)c3ccco3)C2c2ccc(C(C)(C)C)cc2)s1 (stereo not drawn) | - | -3.7 | - | - | - | -
